# Where “and” joins values, the source holds several entries; their conditions need not be identical. Identical values can stand only once. Results filed as inconclusive are left out. A structure can be active in one record and inactive in another. Calls of active or inactive are those of the source. The calls were made as follows: active = hit-call score of the fitted dose curve at least 0.9, where 1 is the maximum; inconclusive = response in the unintended direction; inactive = score below 0.9.
# Target: Estrogen receptor (Homo sapiens) + Estrogen receptor beta (Homo sapiens) (UniProt P03372+Q92731)
# Sequence (P03372 whole entry, looked up): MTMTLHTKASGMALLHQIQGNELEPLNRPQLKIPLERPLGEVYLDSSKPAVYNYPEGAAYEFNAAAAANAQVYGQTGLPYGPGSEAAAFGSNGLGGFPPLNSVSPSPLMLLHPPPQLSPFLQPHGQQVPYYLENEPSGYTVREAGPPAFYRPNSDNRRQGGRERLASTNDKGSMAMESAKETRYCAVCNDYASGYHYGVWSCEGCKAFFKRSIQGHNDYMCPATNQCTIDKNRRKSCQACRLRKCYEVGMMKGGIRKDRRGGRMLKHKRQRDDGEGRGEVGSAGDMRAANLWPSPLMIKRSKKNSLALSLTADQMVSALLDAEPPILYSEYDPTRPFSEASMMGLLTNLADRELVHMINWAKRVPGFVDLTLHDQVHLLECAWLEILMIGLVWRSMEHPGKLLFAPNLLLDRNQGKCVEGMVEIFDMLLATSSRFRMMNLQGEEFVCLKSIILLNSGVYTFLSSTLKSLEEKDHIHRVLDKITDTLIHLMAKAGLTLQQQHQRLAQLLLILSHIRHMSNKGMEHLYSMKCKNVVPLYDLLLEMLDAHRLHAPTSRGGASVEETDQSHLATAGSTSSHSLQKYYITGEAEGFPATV
# Sequence (Q92731 whole entry, looked up): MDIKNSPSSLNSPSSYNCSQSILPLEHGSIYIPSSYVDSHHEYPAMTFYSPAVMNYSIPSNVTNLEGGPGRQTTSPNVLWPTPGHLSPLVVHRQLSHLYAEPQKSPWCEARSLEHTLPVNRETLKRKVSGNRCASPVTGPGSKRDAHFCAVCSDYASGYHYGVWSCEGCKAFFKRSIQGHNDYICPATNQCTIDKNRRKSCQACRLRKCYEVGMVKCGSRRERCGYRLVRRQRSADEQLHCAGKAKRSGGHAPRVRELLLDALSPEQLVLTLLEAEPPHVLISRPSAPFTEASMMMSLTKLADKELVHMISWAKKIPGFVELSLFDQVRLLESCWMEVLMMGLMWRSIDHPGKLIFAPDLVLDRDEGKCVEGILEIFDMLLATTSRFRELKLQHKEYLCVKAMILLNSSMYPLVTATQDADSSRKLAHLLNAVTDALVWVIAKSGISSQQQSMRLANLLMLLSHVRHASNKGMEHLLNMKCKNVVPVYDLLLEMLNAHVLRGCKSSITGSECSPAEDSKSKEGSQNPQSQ
# Assay: OT_ER_ERaERb_1440: Odyssey Thera (OT) 24-hour HEK293T Protein-Complementation Assay for Estrogen Receptor-alpha/-beta Homodimer (AID 2283356);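 also: hits raise reporter fluorescence and both agonists and antagonists give an increase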
# Method: OT_ER_ERaERb_1440 is a cell-based assay that uses HEK293T, a human kidney cell line, with measurements taken at 24 hours after chemical dosing in a 384-well plate.OT_ER_ERaERb_1440 is one of one assay component(s) measured or calculated from the OT_ER_ERaERb_1440 assay. It is designed to make measurements of protein fragment complementation, a form of binding reporter, as detected with fluorescence intensity signals by Protein-fragment Complementation technology.Data from the assay component OT_ER_ERaERb_1440 was analyzed into 1 assay endpoint. This assay endpoint, OT_ER_ERaERb_1440, was analyzed in the positive analysis fitting direction relative to DMSO as the negative control and baseline of activity. Using a type of binding reporter, measures of receptor for gain-of-signal activity can be used to understand the binding at the pathway-level as they relate to the gene ESR1 and ESR2. Furthermore, this assay endpoint can be referred to as a primary readout, because the performed assay has only produced 1 assay endpoint. To generalize the intended target to other relatable targets, this assay endpoint is annotated to the nuclear receptor intended target family, where the subfamily is steroidal.
# Protein-fragment complementation assay, or PCA, is a method for the identification and quantification of protein-protein interactions. In the PCA, the proteins of interest ("bait" and "prey") are each covalently linked to fragments of a third protein (e.g. DHFR, which acts as a "reporter"). Interaction between the bait and the prey proteins brings the fragments of the reporter protein in close proximity to allow them to form a functional reporter protein whose activity can be measured. The OT ER alpha / ER beta assay is a heterodimer PCA of the ligand binding domain (LBD) of ER alpha (amino acids 310-547) and human ER beta (amino acids 263-489) stably expressed in HEK293T cells. […] Fluorescent signal in the basal state of the assay is very low and is primarily punctuate and cytoplasmic. Modulation of this assay is quantified as an increase in mean fluorescence intensity in the nucleus (for agonists) or in the nucleus and cytoplasm (antagonists) relative to vehicle controls, and can be quantified on a high content imaging device or a laser scanning cytometer. The latter instrument is favored for this assay because of the rapid mode of data acquisition, the ability to acquire data from the entire cell population in a well (as opposed to a fraction of the well on the high content devices) and the larger dynamic range typically achieved with this instrument. To assess sensitivity of the ER alpha/ER beta LBD assay to ligand, cells were treated with the ER agonist 17- beta-estradiol (E2) in 10-point concentration- response format for 24 hours and monitored response on a laser scanning plate cytometer (Acumen eX3; TTP Lab Tech).
Compound,outcome,AC50
Cc1cc(F)ccc1-c1cc(N2CC[C@@H](O)[C@H]2CO)ncc1N(C)C(=O)C(C)(C)c1cc(C(F)(F)F)cc(C(F)(F)F)c1,inactive,–
CCO[Si](CCCNC(N)=O)(OCC)OCC,inactive,–
CCN(Cc1cccc(S(=O)(=O)O)c1)c1ccc(C(=C2C=CC(=[N+](CC)Cc3cccc(S(=O)(=O)O)c3)C=C2)c2ccccc2S(=O)(=O)[O-])cc1,inactive,–
CCCCCCCCCCCCO,inactive,–
O=c1ccc2ccccc2o1,inactive,–
O=c1[nH]sc2ccccc12,inactive,–
NC(=O)c1nc(-c2cccc(-c3cc(F)ccc3OCC(F)(F)C(F)(F)F)c2)n[nH]1,inactive,–
O=C=NCCCCCCN=C=O,inactive,–
CCCCCCCCCCCO,inactive,–
O=C(Nc1ccc(Cl)cc1)Nc1ccc(Cl)c(Cl)c1,inactive,–
CC(C)(O)c1ccc(CNC(=O)c2cccnc2Oc2ccc3nonc3c2)cc1,inactive,–
COCC(C)OCC(C)OCC(C)O (centres undefined),inactive,–
OC12N=C(c3ccccc3)SC1Cc1cc(Cl)ccc12 (centres undefined),inactive,–
CCCCCc1ccc(N)cc1,inactive,18.9 µM (active) and 27.8 µM (active) and 42.5 µM (active)
COc1cccc([C@H](O)C2CCN(CCc3ccc(F)cc3)CC2)c1OC,inactive,–
CCN(Cc1cccnc1)C(=O)c1cccc(Cl)c1[C@]1(C)C(=O)N(Cc2ccc(OC)cc2OC)c2ccc(Cl)cc21,inactive,–
CC1=CC(=O)/C(=C(/C)O)C(=O)O1,inactive,–

Compound,outcome,AC50
Clc1ccccc1C(c1ccccc1)(c1ccccc1)n1ccnc1,inactive,–
CC[C@H](NC(=O)c1cc(F)ccc1NS(=O)(=O)c1cccc2cccnc12)c1ccccc1,inactive,–
CCCCCCCCOC(=O)c1cc(O)c(O)c(O)c1,–,13 µM (active)
CCOC(=O)O[C@H](C)OC(=O)c1ccc2c(c1)cc(C(=O)NC1CCN(C(C)C)CC1)n2Cc1cc(-c2ccc(Cl)s2)on1,inactive,–
CN(C)c1ccc(C(=C2C=CC(=[N+](C)C)C=C2)c2ccc(N(C)C)cc2)cc1,inactive,–
CCCOC(=O)c1cc(O)c(O)c(O)c1,–,49 µM (active)
COc1cc(C(=O)NC2CCN(C)CC2)ccc1Nc1ncc2c(n1)N(C1CCCC1)CC(F)(F)C(=O)N2C,–,11 µM (active)
O=C(O)c1ccccc1-n1cc(C(=O)O)c(=O)c2cc(Nc3c(F)cc(F)cc3Cl)c(Cl)cc21,inactive,–
Cc1ccc2oc(CN(Cc3ccccc3)C(=O)Nc3c(F)cc(F)cc3F)c(-c3ccc(Cl)cc3)c2c1,inactive,–
CC(C)(C)c1csc(-c2cc3cc(OCc4ccccc4CC(=O)O)ccc3o2)n1,inactive,–
c1ccc(C[n+]2cccc3ccccc32)cc1,inactive,–
CN1C(=O)N(c2ccccc2Br)Cc2cnc(Nc3ccc4c(c3)OCC(CO)O4)nc21 (centres undefined),inactive,–
O=C(O)Cn1c(=O)n(Cc2ccc(Br)cc2F)c(=O)c2ccc(Cl)cc21,inactive,–
CC[C@@H]1C[C@H](N(Cc2cc(C(F)(F)F)cc(C(F)(F)F)c2)C(C)=O)c2cc(C(F)(F)F)ccc2N1C(=O)OC(C)C,inactive,–
Cc1occc1C(=O)Nc1ccc(C(=O)N2CCC(F)(F)/C(=C\C(=O)N3CCC(N4CCCCC4)CC3)c3ccccc32)cc1,–,33.5 µM (active)
Cc1cc2c(cc1C(F)(F)F)N(C(=O)Nc1ccc(Oc3cccnc3C)nc1)CC2,inactive,–
